Results reported in PubChem BioAssay (NCATS).
Values joined by “and” are separate entries in the source; they are usually repeats but may differ in a detail not shown here. Identical values can stand only once. Results filed as inconclusive are left out. A call without a number means that no potency is given here. Active and inactive are the calls of the source. Unless noted, calls follow the shape of the dose curve; as a rule, active = well fitted curve in the direction sought with a large enough effect; inconclusive = small, poorly fitted or top-dose-only effect, or another doubt; inactive = no such curve, though single readings can be large; an effect the other way counts as inactive or inconclusive.

What was measured:
[1] = biological target: Cytochrome P450 2D6 (Homo sapiens) (UniProt P10635); test: Cytochrome P450 family 2 subfamily D member 6 (CYP2D6) small molecule antagonists: luciferase biochemical (cell-free) qHTS assay (AID 1645840; active = well fitted curve in the direction sought with a large enough effect in the repeat runs; an effect the other way counts as inactive or inconclusive; also: nearly all actives have a fitted effect of over 55% in size)
Sequence of Cytochrome P450 2D6 (Homo sapiens) (P10635 whole entry, looked up): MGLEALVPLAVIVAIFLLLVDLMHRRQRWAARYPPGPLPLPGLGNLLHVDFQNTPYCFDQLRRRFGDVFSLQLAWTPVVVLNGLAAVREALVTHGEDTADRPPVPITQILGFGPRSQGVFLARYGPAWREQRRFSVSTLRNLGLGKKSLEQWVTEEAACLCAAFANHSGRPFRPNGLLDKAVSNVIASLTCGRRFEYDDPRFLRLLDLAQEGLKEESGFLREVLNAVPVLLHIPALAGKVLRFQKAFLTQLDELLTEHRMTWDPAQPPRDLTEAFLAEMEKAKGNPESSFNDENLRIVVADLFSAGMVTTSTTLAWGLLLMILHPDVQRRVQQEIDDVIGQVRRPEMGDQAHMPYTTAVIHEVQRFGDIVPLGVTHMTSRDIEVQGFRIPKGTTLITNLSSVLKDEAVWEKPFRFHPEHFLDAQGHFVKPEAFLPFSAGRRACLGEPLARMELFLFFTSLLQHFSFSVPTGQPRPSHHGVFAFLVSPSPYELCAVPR
Procedure, shortened: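 P450-Glo CYP2D6 system: proluciferin substrate converted by enzyme to luciferin, read by luminescence proportional to activity. Enzyme-substrate mix with compound 10 min at room temperature, then NADPH regeneration 1 h before detection reagent.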

[2] = biological target: Cytochrome P450 2C9 (Homo sapiens) (UniProt P11712); test: Cytochrome P450 family 2 subfamily C member 9 (CYP2C9) small molecule antagonists: luciferase biochemical (cell-free) qHTS assay (AID 1645842; active = well fitted curve in the direction sought with a large enough effect in the repeat runs; an effect the other way counts as inactive or inconclusive; also: nearly all actives have a fitted effect of over 55% in size)
Sequence of Cytochrome P450 2C9 (Homo sapiens) (P11712 whole entry, looked up): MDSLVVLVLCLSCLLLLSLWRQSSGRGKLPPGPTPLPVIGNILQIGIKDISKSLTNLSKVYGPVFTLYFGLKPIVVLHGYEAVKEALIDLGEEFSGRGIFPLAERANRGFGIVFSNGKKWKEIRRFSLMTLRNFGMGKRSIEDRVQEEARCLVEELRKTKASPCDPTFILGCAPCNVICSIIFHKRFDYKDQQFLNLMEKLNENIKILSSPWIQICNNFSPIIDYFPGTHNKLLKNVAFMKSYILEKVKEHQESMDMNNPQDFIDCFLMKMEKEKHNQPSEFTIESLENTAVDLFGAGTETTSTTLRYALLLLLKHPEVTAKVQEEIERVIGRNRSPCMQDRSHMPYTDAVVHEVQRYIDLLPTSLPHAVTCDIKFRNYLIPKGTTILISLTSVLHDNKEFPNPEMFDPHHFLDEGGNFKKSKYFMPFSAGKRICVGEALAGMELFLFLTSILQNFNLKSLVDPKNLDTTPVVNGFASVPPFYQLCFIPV
Procedure, shortened: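 P450-Glo CYP2C9 system: proluciferin substrate with enzyme in mix containing 0.4% BSA, 10 min at room temperature, then NADPH regeneration solution added and incubated 1 h at 37C. Detection reagent stopped reaction; luminescence read after 20 min as RLU.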

[3] = Primary qHTS for inhibitors of nuclear receptor binding SET domain protein 2 (NSD2) in an isogenic RCH-ACV NSD2 p.E1099K mutant (9B) (AID 1645876); also: nearly all actives have a fitted effect of over 70% in size
[4] = Primary qHTS for inhibitors of nuclear receptor binding SET domain protein 2 (NSD2) in an RCH-ACV wild type WT cells (2C) (AID 1645877); also: nearly all actives have a fitted effect of over 70% in size
Potency is read from the fitted curve at half-maximal effect.

| Structure (SMILES) | Potency [1] | Potency [2] | Potency [3] | Potency [4] |
| --- | --- | --- | --- | --- |
| CNC(=O)c1ccc(Nc2ncc(C(F)(F)F)c(NCc3nccnc3N(C)S(C)(=O)=O)n2)cc1 | inactive | 3.79 µM (active) | 2.58 µM (active) and 1.66 µM (active) | 2.05 µM (active) and 1.86 µM (active) |
| COCCCNCC1COc2ccccc2O1 (stereo unspecified) | 9.52 µM (active) | inactive | inactive | inactive |
| COc1cccc(-n2nc(C(=O)O)cc2-c2ccc(C3CCCCC3)c(Cl)c2)c1 | – | inactive | inactive | inactive |
